Results as given in PubChem BioAssay (NCI).
This is part of a sample that, as a whole, favours compounds with a hit. Of some 83,000 tested, about 20% had one in any assay.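 Cell lines were cultured in 96-well plates, exposed to a single compound concentration, and assessed for percent growth 48 hours later.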 Calls of active or inactive are those of the source. The calls were made as follows: active = growth percent below 10; inactive = the rest.

Tested on: CCRF-CEM leukemia
Assay: NCI-60 one-dose screen, 48 h (100 = growth as untreated, 0 = no growth, -100 = all killed)
Conditions: 10 µM unless noted

SMILES | growth
CN1CCN(Cc2ccc(NC(=O)c3cncc(C#Cc4cnc5ccc(N6CCN(C)CC6)nn45)c3)cc2C(F)(F)F)CC1 | -2.14% (active)
O=C(CN1CCN(c2cc(=O)[nH]c3ccc(F)cc23)CC1)Nc1ccc(Cl)cc1 | 98.2% (inactive)
O=S(=O)(NCCCNc1nccc(-c2[nH]c(-c3ccccc3)nc2-c2ccc(Cl)c(O)c2)n1)c1cccc(F)c1 | 32.9% (inactive)
Cc1cc(-c2ccc(Cl)cc2)n(Cc2nnc(SCC(=O)Nc3ccc(S(N)(=O)=O)cc3)n2C2CCCCC2)n1 | 114% (inactive)
Oc1cccc2ccc(-c3nnc(SCc4ccc(O)c5ncccc45)n3-c3ccccc3)nc12 | 11.6% (inactive)
Cc1ccc(-c2nn(-c3ccccc3)cc2/C=C/C(=O)c2ccc(NC(=O)CCCCCCC(=O)NO)cc2)cc1 | 38.8% (inactive)
CC(C)(C)c1ccc(C(=O)Nc2sc3c(c2C(N)=O)CCC(O)C3)cc1 (configuration not stated) | 53.1% (inactive)
CC(C)(C)c1ccc(C(=O)Nc2sc3c(c2C(N)=O)CC/C(=N\O)C3)cc1 | 10.1% (inactive)
COc1ccc(N2C(=O)c3cc(Cl)ccc3NC2SCc2ccccc2)cc1 (configuration not stated) | 92.2% (inactive)
O=C(CN1CCN(c2cc(=O)n(-c3ccccc3)c3ccccc23)CC1)Nc1nc(-c2ccc(Cl)cc2)cs1 | 50.7% (inactive)
Cn1ccnc1C(=O)/C=C/c1ccc(NC(=O)c2c(F)c(F)c(F)c(F)c2F)cc1 | 86% (inactive)
C#CCC#CCN1CCC[C@H]1C(=O)NCC(=O)OC | 109% (inactive)
COc1cc(/C=C/C(=O)c2ccc(NC(=O)CSc3nnc(-c4ccc(-c5nc6ccc(Cl)cc6[nH]5)cc4)o3)cc2)cc(OC)c1OC | 85.9% (inactive)
NS(=O)(=O)c1ccc(Nc2nc(SCc3ccccc3)nc3ccccc23)cc1 | 41.8% (inactive)
N#Cc1c(-c2cccs2)cc(-c2cnccn2)nc1SCC(=O)Nc1ccc(Br)cc1 | 83.4% (inactive)
C=CCn1c(SCC(=O)Nc2ccc(C(=O)/C=C/c3ccc(C)cc3)cc2)nnc1-c1c[nH]c2ccccc12 | 83.1% (inactive)
CCc1cccc2c3c(sc12)C(c1ccc(Cl)cc1)C(C#N)=C(/N=C/c1ccc(Cl)cc1)O3 (configuration not stated) | 13% (inactive)
C=C(C=O)[C@@H]1CC[C@]2(COC(C)=O)CC[C@]3(C)C(CC[C@@H]4[C@@]5(C)CC[C@H](OC(C)=O)C(C)(C)[C@@H]5CC[C@]43C)[C@@H]12 (some centres not stated) | 10.9% (inactive)
COc1ccccc1N1CCN(C2=CC(=O)C(C)=C(C)C2=O)CC1 | 101% (inactive)

Tested on: MOLT-4 leukemia
Assay: as above
Conditions: 10 µM unless noted

SMILES | growth
CN1CCN(Cc2ccc(NC(=O)c3cncc(C#Cc4cnc5ccc(N6CCN(C)CC6)nn45)c3)cc2C(F)(F)F)CC1 | -26.2% (active)
O=C(O)c1cn(C2CC2)c2cc(N3CCN(C(=O)CN4C(=O)CSC4=O)CC3)c(F)cc2c1=O | 109% (inactive)
NC/C(=C/F)COc1ccc2nc(NCc3cccnc3)oc2c1 | 106% (inactive)
C=C(C)[C@@H]1CC[C@]2(C(=O)NCCCCCN(CCC#N)CCC#N)CC[C@]3(C)[C@H](CC[C@@H]4[C@@]5(C)CCC(=O)C(C)(C)[C@@H]5CC[C@]43C)[C@@H]12 | 92% (inactive)
CCCCNNC(=O)c1ccc(-c2cccc(F)c2F)cc1 | 27.7% (inactive)
C#Cc1ccc(C(=O)NCc2ccc(/C=C/C(=O)c3nccn3C)cc2)cc1 | 1.15% (active)
COc1ccc(/C(N)=N/C(N)=N/c2nc3ccccc3s2)cc1 | 74.6% (inactive)
O=C(CN1CCN(c2cc(=O)[nH]c3ccc(F)cc23)CC1)Nc1ccc(Cl)cc1 | 92.4% (inactive)
Cc1ccc(-n2cc(/C=C/C(=O)c3ccc(O)cc3)c(-c3ccc(S(C)(=O)=O)cc3)n2)cc1 | 34.8% (inactive)
O=S(=O)(NCCCNc1nccc(-c2[nH]c(-c3ccccc3)nc2-c2ccc(Cl)c(O)c2)n1)c1cccc(F)c1 | 40.3% (inactive)
Cc1cc(-c2ccc(Cl)cc2)n(Cc2nnc(SCC(=O)Nc3ccc(S(N)(=O)=O)cc3)n2C2CCCCC2)n1 | 141% (inactive)
Oc1cccc2ccc(-c3nnc(SCc4ccc(O)c5ncccc45)n3-c3ccccc3)nc12 | 12.2% (inactive)
Cc1ccc(-c2nn(-c3ccccc3)cc2/C=C/C(=O)c2ccc(NC(=O)CCCCCCC(=O)NO)cc2)cc1 | 38.5% (inactive)
CC(C)(C)c1ccc(C(=O)Nc2sc3c(c2C(N)=O)CCC(O)C3)cc1 (configuration not stated) | 56.4% (inactive)
O=C(Nc1ccc2c(ccn2Cc2ccccn2)c1)c1ccnnc1 | 115% (inactive)
CC(C)(C)c1ccc(C(=O)Nc2sc3c(c2C(N)=O)CC/C(=N\O)C3)cc1 | 15% (inactive)
NC(N)=Nc1ccc(Oc2cccc(Nc3ccc(Cl)cc3)c2)cn1 | -12.8% (active)
CCc1cccc(NC(=O)CNc2cc(S(=O)(=O)N(C)C)cc(C)c2C)c1 | 82.4% (inactive)
COc1ccc(N2C(=O)c3cc(Cl)ccc3NC2SCc2ccccc2)cc1 (configuration not stated) | 84.5% (inactive)

SMILES | growth
O=C(CN1CCN(c2cc(=O)n(-c3ccccc3)c3ccccc23)CC1)Nc1nc(-c2ccc(Cl)cc2)cs1 | 29% (inactive)
COc1ccc(C2c3sc4c(C)cccc4c3Oc3nc(CC(=O)Nc4ccccc4)[nH]c(=O)c32)cc1 (configuration not stated) | 101% (inactive)
O=C(/C=C/c1ccc(F)cc1)c1ccc(O)cc1 | 92.5% (inactive)
Cn1ccnc1C(=O)/C=C/c1ccc(NC(=O)c2c(F)c(F)c(F)c(F)c2F)cc1 | 85.2% (inactive)
Nc1cc(-c2c[nH]c3ccc(Br)cc23)nc2cc(-c3c[nH]c4ccc(Br)cc34)nn12 | -3.94% (active)
C#CCC#CCN1CCC[C@H]1C(=O)NCC(=O)OC | 107% (inactive)
COc1cc(/C=C/C(=O)c2ccc(NC(=O)CSc3nnc(-c4ccc(-c5nc6ccc(Cl)cc6[nH]5)cc4)o3)cc2)cc(OC)c1OC | 85% (inactive)
Oc1cccc2ccc(-c3nnc(SCc4ccc(O)c5ncccc45)o3)nc12 | 17.4% (inactive)
NS(=O)(=O)c1ccc(Nc2nc(SCc3ccccc3)nc3ccccc23)cc1 | 43.9% (inactive)
O=C1[C@@H]2Cc3c([nH]c4ccccc34)[C@H](c3c(Cl)cccc3Cl)N2C(=O)CN1C1CCN(CC2CCCCC2)CC1 | 19.5% (inactive)
NS(=O)(=O)c1ccc(Nc2nc(N/N=C/c3c[nH]c4ccccc34)nc(Nc3ccccc3)n2)cc1 | 19.9% (inactive)
N#Cc1c(-c2cccs2)cc(-c2cnccn2)nc1SCC(=O)Nc1ccc(Br)cc1 | 89.5% (inactive)
COc1ccc(Cn2cc3c(c2-c2cc(OC)c(OC)c(OC)c2)CCc2c(CN4CCOCC4)noc2-3)cc1 | 22.7% (inactive)
C=CCn1c(SCC(=O)Nc2ccc(C(=O)/C=C/c3ccc(C)cc3)cc2)nnc1-c1c[nH]c2ccccc12 | 60.7% (inactive)
COc1ccccc1C(=O)Nc1cccc2c1C(=O)C(=O)C=C2 | 36.8% (inactive)
COc1cc(-c2nn(C(C)(C)C)cc2-c2ccnc(NCCCNS(=O)(=O)c3ccc(Cl)cc3)n2)ccc1Cl | 31% (inactive)
CCc1cccc2c3c(sc12)C(c1ccc(Cl)cc1)C(C#N)=C(/N=C/c1ccc(Cl)cc1)O3 (configuration not stated) | 30.2% (inactive)
C=C(C=O)[C@@H]1CC[C@]2(COC(C)=O)CC[C@]3(C)C(CC[C@@H]4[C@@]5(C)CC[C@H](OC(C)=O)C(C)(C)[C@@H]5CC[C@]43C)[C@@H]12 (some centres not stated) | -18.1% (active)
COc1ccccc1N1CCN(C2=CC(=O)C(C)=C(C)C2=O)CC1 | 93.3% (inactive)
